Test results from paper PMC10668032, “Altered binding affinity of SIX1-Q177R correlates with enhanced WNT5A and WNT pathway effector expression in Wilms tumor”.
In all, about 33,000 sequences were measured (“e-score”: median about -0.053, highest 2% from about 0.38 on). What follows is part of a selection rich in the highest values, with near analogues and random picks from the rest.

target: T1, SIX1 homeodomain (reference allele) (human, UniProt Q15475 108-198); assay: universal protein binding microarray; Universal all-10-mer PBM (8x60K, AMADID 030236), 300 nM GST-tagged protein, Alexa Fluor 488 anti-GST; buffer, salt, pH and temperature not stated (as in Berger); high values mean tight binding; details: protein: ivt; tags: N-terminal GST; dsDNA, one strand shown
T1 sequence: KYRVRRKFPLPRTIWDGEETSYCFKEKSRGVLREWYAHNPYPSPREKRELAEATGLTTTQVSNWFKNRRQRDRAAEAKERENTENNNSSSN
Method in brief: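 Homeodomains fused to GST were made by in vitro transcription/translation and measured by anti-GST western blot with a recombinant GST standard curve. At 300 nM final concentration, they were applied in duplicate to universal 'all 10-mer' protein binding microarrays (8×60K format).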

For ACAGGGAT, which binding signal is on record?
The binding signal was 0.297 ± 0.0162 E-score.

With GTGTCAGA as the sequence, how does the binding signal read?
The binding signal was 0.29 ± 0.0236 E-score.

How did the binding signal turn out when ATACCCAG was run?
Its binding signal is 0.382 E-score.

Which binding signal does the source give for ACCTATCG here?
Its binding signal is 0.236 ± 0.0191 E-score.

For ACATACCG, which binding signal is on record?
The binding signal was 0.162 ± 0.0512 E-score.

Which binding signal does the source give for GATCTCCA here?
Its binding signal is 0.239 ± 0.0181 E-score.

For ATAGTGAT, which binding signal is on record?
Its binding signal is 0.32 ± 0.0209 E-score.

CAGATCAG was tested. Which binding signal did it give?
The binding signal was 0.353 ± 0.0153 E-score.

GATAGTCC was tested. Which binding signal did it give?
The binding signal was 0.24 ± 0.023 E-score.

For AACGGATT, which binding signal is on record?
The binding signal was 0.204 ± 0.0564 E-score.

For ATCTCATG, which binding signal is on record?
The binding signal was 0.197 ± 0.0118 E-score.

With CGCATATA as the sequence, how does the binding signal read?
Its binding signal is 0.158 ± 0.0261 E-score.

Which binding signal does the source give for ATATCGTA here?
The binding signal was 0.402 ± 0.0509 E-score.

ATCATCAA was tested. Which binding signal did it give?
Its binding signal is 0.199 ± 0.0117 E-score.

With CATCTATA as the sequence, how does the binding signal read?
The binding signal was 0.251 ± 0.034 E-score.

Which binding signal does the source give for TGTATACA here?
Its binding signal is 0.3188 ± 0.000346 E-score.

Which binding signal does the source give for TACGCGCA here?
Its binding signal is 0.174 ± 0.0401 E-score.

For AGATATCT, which binding signal is on record?
Its binding signal is 0.385 ± 0.082 E-score.

With AGATACAA as the sequence, how does the binding signal read?
The binding signal was 0.168 ± 0.0186 E-score.

CGTTGATA was tested. Which binding signal did it give?
The binding signal was 0.334 ± 0.0658 E-score.

TCATATGA was tested. Which binding signal did it give?
Its binding signal is 0.303 ± 0.0253 E-score.

For ATACCGCG, which binding signal is on record?
Its binding signal is 0.377 ± 0.0129 E-score.

ACTGACAC was tested. Which binding signal did it give?
The binding signal was 0.335 ± 0.01 E-score.

With TAAACCCA as the sequence, how does the binding signal read?
Its binding signal is 0.161 ± 0.0201 E-score.

For ACGTGATA, which binding signal is on record?
The binding signal was 0.344 ± 0.0436 E-score.

How did the binding signal turn out when GATATCTA was run?
The binding signal was 0.392 ± 0.0618 E-score.

How did the binding signal turn out when AATACGAG was run?
Its binding signal is 0.233 ± 0.00564 E-score.

How did the binding signal turn out when AGATAGCT was run?
The binding signal was 0.178 ± 0.0771 E-score.

With TATCCCAA as the sequence, how does the binding signal read?
Its binding signal is 0.329 ± 0.0116 E-score.

How did the binding signal turn out when ATCCCAAC was run?
Its binding signal is 0.189 ± 0.0265 E-score.

For ATTATCCC, which binding signal is on record?
The binding signal was 0.274 ± 0.0711 E-score.

For ATCAGTTA, which binding signal is on record?
The binding signal was 0.182 ± 0.0174 E-score.

Which binding signal does the source give for ATCTGTCA here?
Its binding signal is 0.208 ± 0.00539 E-score.

ATATGATG was tested. Which binding signal did it give?
Its binding signal is 0.202 ± 0.0156 E-score.

Which binding signal does the source give for CGGATCTC here?
The binding signal was 0.342 ± 0.0442 E-score.

For ATCGGTTC, which binding signal is on record?
Its binding signal is 0.248 ± 0.0232 E-score.

How did the binding signal turn out when GCGACCGA was run?
Its binding signal is 0.151 ± 0.024 E-score.

Which binding signal does the source give for GAACGATC here?
Its binding signal is 0.236 ± 0.00301 E-score.

With ATTGATCC as the sequence, how does the binding signal read?
Its binding signal is 0.406 ± 0.0164 E-score.

Which binding signal does the source give for ATACAGGG here?
The binding signal was 0.295 ± 0.0454 E-score.

AACGGGTA was tested. Which binding signal did it give?
The binding signal was 0.159 ± 0.0738 E-score.

How did the binding signal turn out when AGAGCGAT was run?
Its binding signal is 0.159 ± 0.0536 E-score.

With AGTATCCG as the sequence, how does the binding signal read?
Its binding signal is 0.396 ± 0.0105 E-score.

With CATCTCAG as the sequence, how does the binding signal read?
The binding signal was 0.227 ± 0.014 E-score.

CCGTGATA was tested. Which binding signal did it give?
Its binding signal is 0.348 ± 0.0248 E-score.

For ACGGTATC, which binding signal is on record?
The binding signal was 0.461 ± 0.00576 E-score.

CCGATACA was tested. Which binding signal did it give?
Its binding signal is 0.355 ± 0.0604 E-score.

For AGACCATA, which binding signal is on record?
Its binding signal is 0.19 ± 0.0814 E-score.

ACTATCCA was tested. Which binding signal did it give?
The binding signal was 0.241 ± 0.0211 E-score.

Which binding signal does the source give for CTGGTGTC here?
Its binding signal is 0.414 ± 0.0127 E-score.

With CGATCTTA as the sequence, how does the binding signal read?
The binding signal was 0.197 ± 0.0344 E-score.

With GATTACAC as the sequence, how does the binding signal read?
Its binding signal is 0.164 ± 0.0334 E-score.

For AACGGATC, which binding signal is on record?
Its binding signal is 0.376 ± 0.0111 E-score.

With CCCGGGTA as the sequence, how does the binding signal read?
The binding signal was 0.228 ± 0.0421 E-score.

For GGATCGTA, which binding signal is on record?
The binding signal was 0.383 ± 0.00451 E-score.

With CATATATG as the sequence, how does the binding signal read?
Its binding signal is 0.23 ± 0.0477 E-score.

With GCGGATCA as the sequence, how does the binding signal read?
Its binding signal is 0.448 ± 0.00571 E-score.

ATCAGGAA was tested. Which binding signal did it give?
Its binding signal is 0.165 ± 0.0245 E-score.

Which binding signal does the source give for CGATCACC here?
Its binding signal is 0.34 ± 0.0407 E-score.

For CTCCGATC, which binding signal is on record?
Its binding signal is 0.185 ± 0.0542 E-score.

With AGCATATA as the sequence, how does the binding signal read?
Its binding signal is 0.239 ± 0.0331 E-score.

Which binding signal does the source give for ACCGACAC here?
Its binding signal is 0.2857 ± 0.000453 E-score.

CGATGATA was tested. Which binding signal did it give?
The binding signal was 0.445 ± 0.0281 E-score.

CGGGCTCA was tested. Which binding signal did it give?
The binding signal was 0.2 ± 0.0586 E-score.

With CGGTTATC as the sequence, how does the binding signal read?
Its binding signal is 0.309 ± 0.0176 E-score.

AGGATAAC was tested. Which binding signal did it give?
Its binding signal is 0.211 ± 0.00987 E-score.

ACTAGATC was tested. Which binding signal did it give?
The binding signal was 0.181 ± 0.003 E-score.

How did the binding signal turn out when AGATCCGC was run?
Its binding signal is 0.333 ± 0.0252 E-score.

For AACCCATA, which binding signal is on record?
The binding signal was 0.263 ± 0.0634 E-score.

Which binding signal does the source give for AGGGATAC here?
Its binding signal is 0.4148 ± 0.000559 E-score.

AGGATCAC was tested. Which binding signal did it give?
The binding signal was 0.435 ± 0.0114 E-score.

For ATACGCCC, which binding signal is on record?
Its binding signal is 0.275 ± 0.0117 E-score.

With ATAGACAC as the sequence, how does the binding signal read?
The binding signal was 0.285 ± 0.0262 E-score.

For CGAGGATA, which binding signal is on record?
Its binding signal is 0.384 ± 0.0112 E-score.

For CAGATTGA, which binding signal is on record?
The binding signal was 0.219 ± 0.0123 E-score.

How did the binding signal turn out when CAGCTATC was run?
The binding signal was 0.25 ± 0.0918 E-score.

CGCATCTC was tested. Which binding signal did it give?
Its binding signal is 0.154 ± 0.00741 E-score.

For TACCAATA, which binding signal is on record?
Its binding signal is 0.204 ± 0.0104 E-score.

How did the binding signal turn out when ATCACCCC was run?
Its binding signal is 0.302 ± 0.0208 E-score.

For ATCATTAG, which binding signal is on record?
The binding signal was 0.281 ± 0.0368 E-score.

Which binding signal does the source give for AATACGGC here?
Its binding signal is 0.252 ± 0.0178 E-score.

How did the binding signal turn out when GTGTCGCA was run?
The binding signal was 0.173 ± 0.106 E-score.
